Results on eleven compounds are retold here after PubChem BioAssay (NCATS).

Results filed as inconclusive are left out. Active and inactive are the calls of the source. Unless noted, the rule behind the calls is not given here.

The nature of experiment [1]: qHTS profiling of the MIPE4 collection as inhibitors of Plasmodium falciparum (3D7) proliferation (AID 743344).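 Note: scaled between DMSO vehicle wells and 0.29 µM artemisinin as full inhibition.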 Particulars: P. falciparum 3D7 in erythrocytes, SYBR Green DNA fluorescence, 72 h; at 28.5 µM unless noted. Summed up: (§1)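 Parasite DNA was quantified by SYBR Green I fluorescence (ex 485, em 535 nm) after overnight lysis in saponin/Triton buffer at room temperature. Cultures at 0.3% parasitemia and 2.5% hematocrit were first exposed to compound for 72 h at 37 C; signals were normalised to artemisinin (0.29 uM) and vehicle wells.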
For orientation: Quantitative high-throughput screening tests each substance at several concentrations.

A short description of experiment [2]: qHTS profiling of the MIPE4 collection as inhibitors of Plasmodium falciparum (DD2) proliferation (AID 743345). Particulars: P. falciparum Dd2 in erythrocytes, SYBR Green DNA, 72 h; at 28.5 µM unless noted. Summed up:
as §1

Experiment [3] can be described thus: qHTS profiling of the MIPE4 collection as inhibitors of Plasmodium falciparum (DD2) proliferation (Rep 2) (AID 743346). Particulars: P. falciparum Dd2 in erythrocytes, SYBR Green DNA, 72 h; at 28.5 µM unless noted. The method in brief:
as §1

Experiment [4] is described as follows: qHTS profiling of the MIPE4 collection as inhibitors of Plasmodium falciparum (HB3) proliferation (AID 743347).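 Note: plate controls were DMSO vehicle wells for no effect and artemisinin wells for full effect.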 Particulars: P. falciparum HB3 in erythrocytes, SYBR Green DNA, 72 h; at 28.5 µM unless noted. Summed up: as §1
The nature of experiment [5]: High-throughput drug toxicity screening in the BPDCN cell line Gen2.2 (AID 1224824).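 Note: cells exposed to compounds for 48 h before reading.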 Particulars: Gen2.2 BPDCN cells; at 45.8 µM (top of the series) unless noted. The method in brief: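 CellTiter-Glo luminescence after 48 h compound exposure of Gen2.2 cells; percent activity set with DMSO as 100% and bortezomib (9.2 uM final) as 0%. Cells seeded at 500 per well, RPMI + 10% FBS, 37 °C.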

A short description of experiment [6]: High-throughput drug toxicity screening in the BPDCN cell line Cal-1 (AID 1224825). Particulars: Cal-1 BPDCN cell viability, qHTS; at 45.8 µM (top of the series) unless noted. The method in brief: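 Viability of the BPDCN line Cal-1 is measured as ATP-based luminescence (CellTiter-Glo) following 48 h incubation with compounds. Percent activity uses DMSO-treated wells as 100% and 9.2 uM bortezomib as 0%.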

The nature of experiment [7]: qHTS assay for measurement of the activity of small molecule inhibitors on Zika virus induced Caspase-3 activity in human iPSC derived neural progenitor cells (hNPCs) (AID 1224857; active = well fitted curve in the direction sought with a large enough effect; an effect the other way counts as inactive or inconclusive; note: % of control where 0% means no effect; nearly all actives have a fitted effect of over 65% in size). Summed up: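 Pretreat hNPCs with compound 1 h; infect ZIKV 2 FFU/cell; 6 h 37 C, 5% CO2; Caspase-Glo 3/7, 30 min RT; luminescence; normalize to no-virus and virus-only wells.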
Experiment [8] is described as follows: qHTS Screen of the MIPE 4.0 Collection Against Ewings Sarcoma (RDES) (AID 1259252; active = well fitted curve in the direction sought with a large enough effect; an effect the other way counts as inactive or inconclusive; note: nearly all actives have a fitted effect of over 35% in size; note: potency is the fitted concentration of half-maximal effect). Summed up: (§2)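 Measured: ATP luminescence (CellTiter-Glo) 10 min after reagent addition, following 48 h drug treatment. Relative luciferase units converted to percent activity, with no-cell wells as full and DMSO wells as zero inhibition.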
Experiment [9] is described as follows: qHTS Screen of the MIPE 4.0 Collection Against Ewings Sarcoma (EW8) (AID 1259255; active = well fitted curve in the direction sought with a large enough effect; an effect the other way counts as inactive or inconclusive; note: nearly all actives have a fitted effect of over 35% in size; note: potency is the fitted concentration of half-maximal effect;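 for viability: 100% = DMSO-treated cells and 0% = medium-only wells without cells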). Summed up:
as §2

Experiment [10] is described as follows: qHTS Screen of the MIPE 4.0 Collection Against Ewings Sarcoma (TC32) (AID 1259256; active = well fitted curve in the direction sought with a large enough effect; an effect the other way counts as inactive or inconclusive; note: nearly all actives have a fitted effect of over 45% in size; note: potency is the fitted concentration of half-maximal effect). The method in brief: as §2
A short description of experiment [11]: qHTS Screen of the MIPE 4.0 Collection Against Ewings Sarcoma (TC71) (AID 1259253; active = well fitted curve in the direction sought with a large enough effect; an effect the other way counts as inactive or inconclusive; note: potency is the fitted concentration of half-maximal effect; nearly all actives have a fitted effect of over 40% in size). Summed up:
as §2

Experiment [12] can be described thus: qHTS profiling for inhibitors of Plasmodium falciparum (DD2) proliferation (AID 743323). Particulars: lower = more inhibition; at 28.7 µM (top of the series) unless noted. Summed up: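 Parasite DNA quantified by SYBR Green fluorescence (ex 485, em 535 nm) after saponin/Triton lysis and overnight dark incubation. Cultures: 0.3% parasitemia, 2.5% hematocrit, 72 h, 37 C; data scaled between DMSO and 0.29 uM artemisinin.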

A short description of experiment [13]: qHTS profiling for inhibitors of Plasmodium falciparum (HB3) proliferation (AID 743324; active = well fitted curve in the direction sought with a large enough effect; an effect the other way counts as inactive or inconclusive;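 note: 100% = DMSO vehicle wells and 0% = artemisinin-treated control wells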). Particulars: Plasmodium falciparum HB3 blood-stage proliferation; at 28.7 µM (top of the series) unless noted. The method in brief: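 SYBR Green fluorescence (485 ex/535 em) of lysed cultures, incubated overnight at room temperature in the dark, quantifies parasite DNA. Infected erythrocytes at 0.3% parasitemia and 2.5% hematocrit were exposed 72 h; values normalized to DMSO and 0.29 uM artemisinin controls.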

The nature of experiment [14]: Identifying Small Molecule Inhibitors of Pancreatic Cancer Stem Cells (A2780, Spheroid) (AID 1259357; active = well fitted curve in the direction sought with a large enough effect; an effect the other way counts as inactive or inconclusive;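 note: spheroids pre-formed over 14 days in stem cell medium on hydrogel; compound exposure lasted 48 h before the ATP luminescence read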). Particulars: Potency: A2780 spheroid viability. The method in brief: (§3)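 Spheroids grown 14 days in stem cell media on hydrogel-coated nonadherent plates; 2D lines seeded directly. Compounds added after 4 h attachment, 48 h at 37C, 5% CO2; CellTiter-Glo luminescence normalized to DMSO (no inhibition) and no-cell wells (full inhibition).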

Experiment [15] is described as follows: Identifying Small Molecule Inhibitors of Pancreatic Cancer Stem Cells (SN12C, Adherent) (AID 1259358; active = well fitted curve in the direction sought with a large enough effect; an effect the other way counts as inactive or inconclusive;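 note: potency is the fitted concentration of half-maximal effect; cell survival measured after 48 h of compound exposure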). The method in brief: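 After a 4 h attachment period, compounds were pinned into wells and cultures held 48 h under standard incubator conditions. Viability was then measured as CellTiter-Glo luminescence following 10 min at room temperature.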
A short description of experiment [16]: Identifying Small Molecule Inhibitors of Pancreatic Cancer Stem Cells (SN12C, Spheroid) (AID 1259360; active = well fitted curve in the direction sought with a large enough effect; an effect the other way counts as inactive or inconclusive). Particulars: Potency: SN12C spheroid viability. Summed up:
as §3

Compound `Cc1cc(OCCCS(C)(=O)=O)cc(C)c1-c1cccc(COc2ccc3c(c2)OC[C@H]3CC(=O)O)c1` displayed a parasite growth, % of DMSO control in [1] of 52.2%. In experiment [2], this compound came in with a parasite growth remaining, % of DMSO control (lower = more inhibition) of 34.3%. The same compound displayed a parasite growth, % of control (lower = inhibition) in [3] of 61.9%. This compound came in with a growth, % of control in [4] of 90.9%. For the same compound, in experiment [5], the cell viability, % of control (lower = more cytotoxic) was 168%. Besides, in experiment [6], the viability (% of control) was 91.1%. Besides, the Potency result in experiment [7], in experiment [8] and in [10] was “inactive” each time. Further, the Potency in experiment [9] is 20.9 µM (active).

On to `CN1CCN(c2cccc(Nc3nc4c(-c5ccc(S(C)(=O)=O)cc5)cccn4n3)c2)CC1`, for which the parasite growth, % of DMSO control in experiment [1] was 11.4%. The parasite growth remaining, % of DMSO control (lower = more inhibition) in experiment [2] is 11.3%. In [3], this compound yielded a parasite growth, % of control (lower = inhibition) of 11.4%. In experiment [4], this compound displayed a growth, % of control of 10.2%. In addition, in [5], the cell viability, % of control (lower = more cytotoxic) was found to be 83%. Besides, the viability (% of control) in experiment [6] was found to be 50.9%. In addition, the Potency result in experiment [7] is “inactive”. Besides, the Potency in experiment [8] is 3.72 µM (active).

`CCC[C@@H](NC(=O)[C@@H]1[C@H]2CCC[C@@H]2CN1C(=O)[C@@H](NC(=O)[C@@H](NC(=O)c1cnccn1)C1CCCCC1)C(C)(C)C)C(=O)C(=O)NC1CC1` displayed a parasite growth, % of control (lower = inhibition) in experiment [3] of 19.9%. The growth, % of control in [4] worked out at 10.3%. Moreover, the cell viability, % of control (lower = more cytotoxic) in experiment [5] was 48.1%. Moreover, the viability (% of control) in [6] was determined as 63.1%. In addition, the Potency result in [7] and in [8] was “inactive” throughout. The Potency in [9] is 16.6 µM (active).

In [1], `CCCCN(CCCC)CC(O)c1cc(Cl)cc2c1-c1ccc(Cl)cc1C2=Cc1ccc(Cl)cc1` (configuration not stated) came in with a parasite growth, % of DMSO control of 8.66%. Moreover, the parasite growth remaining, % of DMSO control (lower = more inhibition) in [2] came to 7.19%. Also, in experiment [3], the parasite growth, % of control (lower = inhibition) came to 11.5%. This compound had a growth, % of control in experiment [4] of 11.8%. Further, the cell viability, % of control (lower = more cytotoxic) in experiment [5] is 27%. Besides, the viability (% of control) in experiment [6] came out at 63%. In addition, the Potency result in experiment [7], in experiment [8] and in experiment [9] was “inactive” each time.

The compound `CC1=C(C(=O)Nc2cc3cn[nH]c3cc2F)C(c2ccc(C(F)(F)F)cc2)CC(=O)N1` (configuration not stated) gave a parasite growth, % of DMSO control in experiment [1] of 5.13%. Further, the parasite growth remaining, % of DMSO control (lower = more inhibition) in experiment [2] was 8.5%. In [3], this compound gave a parasite growth, % of control (lower = inhibition) of 7.16%. Also, in experiment [4], the growth, % of control was found to be 5.72%. Besides, the cell viability, % of control (lower = more cytotoxic) in experiment [5] came out at 88.7%. Moreover, in [6], the viability (% of control) was 58%. Moreover, the Potency entry in experiment [7], in experiment [9] and in [10] was “inactive” each time. Besides, in experiment [8], the Potency is 1.48 µM (active).

Compound `c1ccc(-c2oc3ncnc(NC[C@@H]4CCCO4)c3c2-c2ccccc2)cc1` yielded a parasite growth, % of DMSO control in [1] of 36.2%. In addition, the parasite growth remaining, % of DMSO control (lower = more inhibition) in experiment [2] was 72.4%. The compound also showed a parasite growth, % of control (lower = inhibition) in experiment [3] of 41.6%. For the same compound, in experiment [5], the cell viability, % of control (lower = more cytotoxic) was 343%. Also, the viability (% of control) in [6] turned out to be 42.1%. The Potency result in experiment [7] is “inactive”. Moreover, the values for the Potency in [11] and in experiment [10] were 23.5 µM (active) and 20.9 µM (active), respectively.

Regarding `Cc1cnc(Nc2cccc(CN3CCOCC3)c2)nc1Nc1cccc(S(=O)(=O)NC(C)(C)C)c1`, in experiment [1], the parasite growth, % of DMSO control was determined as 4.05%. Further, in [2], the parasite growth remaining, % of DMSO control (lower = more inhibition) is 8.36%. Also, the parasite growth, % of control (lower = inhibition) in [3] worked out at 17.3%. The growth, % of control in [4] amounted to 7.02%. The cell viability, % of control (lower = more cytotoxic) in [5] was 14%. The viability (% of control) in experiment [6] was found to be 3.36%. In addition, in experiment [7], the Potency entry is “inactive”. Also, the Potency in [11] is 2.35 µM (active); in experiment [9] it was 2.64 µM (active); in experiment [10] it was 1.87 µM (active).

In experiment [1], `CN1[C@H]2CC[C@H]1CC(OC(=O)c1c[nH]c3ccccc13)C2` (some centres not stated) had a parasite growth, % of DMSO control of 53%. Moreover, the parasite growth remaining, % of DMSO control (lower = more inhibition) in experiment [2] was determined as 26.8%. The compound also registered a parasite growth, % of control (lower = inhibition) in experiment [3] of 19.2%. The same compound displayed a growth, % of control in [4] of 22%. The cell viability, % of control (lower = more cytotoxic) in [5] amounted to 99%. The viability (% of control) in [6] stood at 111%. Also, the Potency entry in experiment [7] was “inactive”. The Potency was 18.7 µM (active) in [11] and 3.32 µM (active) in experiment [10].

For `CCC(=C(c1ccc(O)cc1)c1ccc(OCCNC)cc1)c1ccccc1`, in [1], the parasite growth, % of DMSO control came to 5.26%. The compound also gave a parasite growth remaining, % of DMSO control (lower = more inhibition) in [2] of 15.1%. Besides, in experiment [3], the parasite growth, % of control (lower = inhibition) was found to be 13.1%. This compound also returned a growth, % of control in experiment [4] of 3.87%. The cell viability, % of control (lower = more cytotoxic) in [5] worked out at 16.9%. The viability (% of control) in experiment [6] was 4.15%. The Potency entry in experiment [7] was “inactive”. The Potency was 20.9 µM (active) in [11] and 26.4 µM (active) in experiment [9].

With `Cc1cccc(Nc2nc(N[C@@H]3CCCC[C@H]3N)ncc2C(N)=O)c1`, the activity, percent of control in experiment [12] turned out to be 4.78%. Moreover, in experiment [13], the remaining proliferation (% of control), lower = more inhibition was determined as 0.632%. In [1], this compound yielded a parasite growth, % of DMSO control of 5.2%. This compound showed a parasite growth, % of control (lower = inhibition) in experiment [3] of 7.28%. Besides, the growth, % of control in [4] was found to be 2.45%. The cell viability, % of control (lower = more cytotoxic) in experiment [5] was 2.09%. Moreover, the viability (% of control) in experiment [6] was 2.41%. Also, the Potency entry in experiment [7], in [14] and in [16] was “inactive” throughout. In addition, the figures for the Potency in experiment [8], in experiment [11] and in experiment [15] were 16.6 µM (active), 18.7 µM (active) and 18.7 µM (active), respectively.

For `C=CCc1cccc(C=NNC(=O)CN2CCN(Cc3ccccc3)CC2)c1O`, in experiment [1], the parasite growth, % of DMSO control came out at 38.6%. This compound came in with a parasite growth remaining, % of DMSO control (lower = more inhibition) in experiment [2] of 23.3%. The compound further had a parasite growth, % of control (lower = inhibition) in [3] of 19.3%. For the same compound, in [4], the growth, % of control stood at 97.7%. Besides, in experiment [5], the cell viability, % of control (lower = more cytotoxic) was found to be 67.9%. The viability (% of control) in [6] was 11.1%. Further, the Potency result in experiment [7] was “inactive”. The Potency in [9] was 10.5 µM (active); in experiment [10], 7.43 µM (active).
